D1 potentiator: potentiators of human D1 dopamine receptor. HEK293 TREx D1 cells, calcium flux, dopamine EC20 potentiation. potentiation, % at 10 µM. 360,000 tested, 0.036% active. P21728; in the data active = potentiation above about 30%; note: 0% is about no effect
TRHR agonist: activates the human TRH receptor; P34981; TRHR cells, calcium flux fluo-8, FDSS agonist mode; activation, % at 2 µM; 360,000 tested, 0.18% active; AID 493084; note: 0% is about no effect
Target sequence (P34981 whole entry, looked up): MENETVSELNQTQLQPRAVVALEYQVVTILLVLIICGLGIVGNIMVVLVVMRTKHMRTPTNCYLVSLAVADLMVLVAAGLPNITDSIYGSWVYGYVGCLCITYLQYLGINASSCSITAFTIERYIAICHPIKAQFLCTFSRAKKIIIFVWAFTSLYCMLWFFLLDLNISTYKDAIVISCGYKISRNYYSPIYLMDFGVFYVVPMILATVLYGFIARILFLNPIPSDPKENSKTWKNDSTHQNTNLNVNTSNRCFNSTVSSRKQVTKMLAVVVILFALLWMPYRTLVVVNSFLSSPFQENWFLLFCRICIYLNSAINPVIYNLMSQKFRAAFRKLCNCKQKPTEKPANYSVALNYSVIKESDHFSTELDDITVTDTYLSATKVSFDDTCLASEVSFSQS
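Fluo-8-loaded TRHR cells; 10 s baseline, compound added, kinetic Ca2+ fluorescence read 1/s, agonist mode.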
D1 antagonist: human D1 dopamine receptor antagonism; P21728; HEK293 TREx D1 cells, calcium flux, dopamine EC80; stronger effect = lower value; activity change, negative = inhibition, % at 10 µM; 360,000 tested, 3.2% active; in the data active = activity change below about -30%; note: % is set by controls: 0 for no effect and ±100 for the full control effect
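Antagonism measured as reduced calcium response to an EC80 dopamine addition following 180 s compound pre-read; cells were inducible HEK293 Trex D1 plated overnight at 30 C, read kinetically at 1 cycle/sec.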
D1 agonist: activates the human D1 dopamine receptor | AID 504660 | HEK293 T-REx D1 cells, calcium flux, agonist mode | 360,000 tested, 1% active | activation, % at 2 µM; note: 0% is about no effect
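Inducible HEK293 T-REx D1 cells, force-coupled to calcium signalling, were plated at 4000 cells/well with tetracycline and held overnight at 30 C. After no-wash calcium dye loading, compound-evoked calcium rise over 180 s flagged agonists.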
TRHR PAM: allosteric enhancers of human TRH receptor; P34981; TRHR cells, fluo-8 calcium fluorescence, EC20 TRH enhancement; enhancement, % at 2 µM; 360,000 tested, 0.66% active; AID 493056; in the data active = enhancement above about 30%; note: 0% is about no effect
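Enhancer read-out: after compound pinning and an initial kinetic agonist-mode read, an EC20 of TRH (10 nM final) was injected and fluo-8 calcium signal (Ex 480/Em 530) followed at 1 s/cycle for 100 cycles in TRHR-expressing cells.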
* hit, by the source's call; ! = a repeat was not active. Compounds with a hit are over-represented: about 4.7% of the library has one in this group of screens. Cut-off read from the data, not from the text of the source, unless noted: active = activation above about 30%; inactive = the rest.

How did Cc1[nH]n(-c2ccccc2)c(=O)c1/C=N/c1ccccn1 do in these assays?
D1 potentiator: -3; TRHR agonist: 1; D1 antagonist: 5; D1 agonist: 1; TRHR PAM: 6

Results for CCN(CC)C(=O)c1cccc(NC(=O)c2cc(-c3ccccn3)nc3ccccc23)c1 ?
D1 potentiator: -12; TRHR agonist: 0; D1 antagonist: 5; D1 agonist: 0; TRHR PAM: -11

What do the screens show for `Cc1cc(=O)oc2cc(OCCc3ccccc3)ccc12`?
D1 potentiator: -15; TRHR agonist: 0; D1 antagonist: 10; D1 agonist: 4; TRHR PAM: -4

How did Cc1nc(CC(=O)Nc2nccs2)cs1 do in these assays?
D1 potentiator: -4; TRHR agonist: 1; D1 antagonist: -6; D1 agonist: 3; TRHR PAM: 6

How did COc1ccccc1CNC(=O)COC(=O)C1=COCCO1 do in these assays?
D1 potentiator: 1; TRHR agonist: 0; D1 antagonist: -66*; D1 agonist: 0; TRHR PAM: 5

How did CCOCCCn1c(SCC(=O)Nc2cccc(OC)c2)nc2ccccc2c1=O do in these assays?
D1 potentiator: -3; TRHR agonist: -1; D1 antagonist: -46*!; D1 agonist: 1; TRHR PAM: -7

What do the screens show for `Cc1ccc(C2NC(=O)c3ccccc3N2)s1` (centres undefined)?
D1 potentiator: 6; TRHR agonist: 1; D1 antagonist: -10; D1 agonist: 0; TRHR PAM: 35*

How did CN(C)CC/C=C1/c2cc(F)ccc2CSc2ccc(F)cc21 do in these assays?
D1 potentiator: -9; TRHR agonist: 1; D1 antagonist: -4; D1 agonist: 5; TRHR PAM: 3

How did CC(C)N1CCN(Cc2ccncc2)CC1CCO (centres undefined) do in these assays?
D1 potentiator: -4; TRHR agonist: 1; D1 antagonist: 4; D1 agonist: 3; TRHR PAM: -6

How did O=C(c1sccc1Cl)N1CCN(Cc2ccc3c(c2)OCO3)CC1 do in these assays?
D1 potentiator: -4; TRHR agonist: 1; D1 antagonist: -21; D1 agonist: 4; TRHR PAM: 3

What do the screens show for `O=C(NCc1ccc(/C=c2\sc3n(c2=O)CCN=3)o1)C(=O)Nc1ccccc1`?
D1 potentiator: -3; TRHR agonist: 0; D1 antagonist: 1; D1 agonist: 9; TRHR PAM: -1

How did CCN1/C(=C/c2ccc3cc(C)ccc3[n+]2CC)Sc2cc(C)c(C)cc21 do in these assays?
D1 potentiator: -3; TRHR agonist: 13; D1 antagonist: 3; D1 agonist: 6; TRHR PAM: 29

Results for COc1ccc(F)c(CN(C)CC2CCCN(CCc3ccc(F)cc3)C2)c1 (centres undefined) ?
D1 potentiator: -12; TRHR agonist: 0; D1 antagonist: -58*; D1 agonist: 3; TRHR PAM: 0

What do the screens show for `CN(Cc1ccccc1)C(=O)c1ccc(NC(=O)Cc2cccc(NC(=O)C3CCCN(C(=O)CCc4ccccc4)C3)c2)cc1` (centres undefined)?
D1 potentiator: -4; TRHR agonist: 1; D1 antagonist: -33*; D1 agonist: 8; TRHR PAM: 0

How did Fc1ccc(-n2cc(-c3ccccc3)c3c(=S)nc[nH]c32)cc1 do in these assays?
D1 potentiator: -14; TRHR agonist: 0; D1 antagonist: -41*; D1 agonist: 2; TRHR PAM: -19

What do the screens show for `Cc1cccc(Cc2nnc(CCC(=O)N(C)C3CCOC3)o2)c1` (centres undefined)?
D1 potentiator: -3; TRHR agonist: 0; D1 antagonist: -2; D1 agonist: 2; TRHR PAM: 18

How did COc1ccc(C2C=C(c3ccccc3)Nc3nc(NC(=O)/C=C/c4ccc(Cl)cc4)nn32)cc1 (centres undefined) do in these assays?
D1 potentiator: 1; TRHR agonist: 0; D1 antagonist: -77*; D1 agonist: 1; TRHR PAM: -5

Screens: PubChem BioAssay, National Center for Advancing Translational Sciences (NCATS)
